Experimental data as given in PubChem BioAssay (NCATS).
Values joined by “and” are separate entries in the source; they are usually repeats but may differ in a detail not shown here. Equal entries are not always repeated. Records with an inconclusive call do not appear. Where a call stands in place of a potency, no number is given. Active and inactive are the calls of the source. The call rests on the fitted dose curve; in most records, active means well fitted curve in the direction sought with a large enough effect in the repeat runs; inconclusive means weak or mixed curves; inactive means no such curve, though single readings can be large; an effect the other way counts as inactive or inconclusive.

Assay: qHTS assay for small molecule agonists of the antioxidant response element (ARE) signaling pathway measured by Nrf2-dependant transcriptional activity (AID 720636)
Conditions: ARE-luc HepG2, Nrf2 luciferase reporter, 16 h; series mostly up to 92.4 µM
How it was run: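 Attachment 6 hr at 37 C, then compound versus DMSO vehicle for 16 hr in ARE-luc HepG2 cells (1% dialyzed FBS); luminescence recorded 30 min after ONE-Glo addition at room temperature.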
Potency means the concentration at half of the fitted maximal effect.

| SMILES | Potency |
| --- | --- |
| c1ccc2occc2c1 | inactive |
| COc1ccc(C(c2ccc(OC)cc2)C(Cl)(Cl)Cl)cc1 | inactive |
| C=CC(=O)NCNC(=O)C=C | inactive |
| OCCCBr | inactive |
| O=[N+]([O-])c1cc([N+](=O)[O-])c2ccccc2c1 | 42.2 µM (active) |
| COc1nn(CSP(=S)(OC)OC)c(=O)s1 | inactive |
| CC(C)(C)C(O)C(Oc1ccc(Cl)cc1)n1cncn1 (stereo not given) | inactive |
| O=C(O)COc1nc(Cl)c(Cl)cc1Cl | inactive |
| CCCCCCCCCC(CC)c1ccc(S(=O)(=O)O)cc1 (stereo not given) | inactive |
| Nc1ccc(Sc2ccc(N)cc2)cc1 | inactive |
| O=C(O)CCCOc1ccc(Cl)cc1Cl | inactive |
| CC(C)Oc1cccc(NC(=O)c2ccccc2C(F)(F)F)c1 | inactive |
| CCO/N=C(\CC)C1=C(O)CC(c2c(C)cc(C)cc2C)CC1=O (stereo not given) | inactive |
| O=[N+]([O-])/N=C1\NCCN1Cc1ccc(Cl)nc1 | inactive |
| O=[N+]([O-])c1c(Cl)c(Cl)cc(Cl)c1Cl | inactive |
| C=CCC1=C(C)C(OC(=O)C2C(C=C(C)C)C2(C)C)CC1=O (stereo not given) | inactive |
| CS(=O)(=O)c1ccc(C(=O)C2C(=O)CCCC2=O)c([N+](=O)[O-])c1 | inactive |
| Nc1ccc(Cl)cc1 | inactive |
| Nc1ccc([N+](=O)[O-])cc1 | inactive |
| CO/C=C(/C(=O)OC)c1ccccc1Oc1cc(Oc2ccccc2C#N)ncn1 | inactive |
| ClC1=C(Cl)[C@]2(Cl)[C@@H]3[C@@H]4C[C@@H]([C@H]5O[C@@H]45)[C@@H]3[C@@]1(Cl)C2(Cl)Cl | inactive |
| CCCCC(CC)COC(=O)c1ccccc1C(=O)OCC(CC)CCCC (stereo not given) | inactive |
| c1cc2ccc3cccc4ccc(c1)c2c34 | inactive |
| CCOP(=O)(NC(C)C)Oc1ccc(SC)c(C)c1 (stereo not given) | inactive |
| O=C(Nc1ccccc1-c1ccc(Cl)cc1)c1cccnc1Cl | inactive |
| O=S(=O)(O)C(F)(F)C(F)(F)C(F)(F)C(F)(F)C(F)(F)C(F)(F)C(F)(F)C(F)(F)F | inactive |
| O=S(=O)(c1ccc(Cl)cc1)c1ccc(Cl)cc1 | inactive |

Assay: qHTS assay for small molecule antagonists of the retinoid-related orphan receptor gamma (ROR-gamma) signaling pathway - cell viability counter screen (AID 720652);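 further: compound exposure lasted 16 hr before ATP read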
Conditions: RORgamma reporter cell line viability counter screen; series mostly up to 92.2 µM
How it was run: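 Luminescence from CellTiter-Glo after 30 min at room temperature reported cellular ATP as the cytotoxicity measure. Cells were the CHO reporter line with doxycycline-induced ROR-gamma expression, exposed to compound for 16 hr at 37 C.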

| SMILES | Potency |
| --- | --- |
| COc1ccc(C(c2ccc(OC)cc2)C(Cl)(Cl)Cl)cc1 | 66.8 µM (active) and 42.2 µM (active) |
| C=CC(=O)NCNC(=O)C=C | inactive |
| OCCCBr | inactive |
| O=[N+]([O-])c1cc([N+](=O)[O-])c2ccccc2c1 | inactive |
| Nc1ccc(Cl)cc1N | inactive |
| Nc1ccc(Sc2ccc(N)cc2)cc1 | inactive |
| O=[N+]([O-])c1c(Cl)c(Cl)cc(Cl)c1Cl | inactive |
| Nc1ccc(Cl)cc1 | inactive |
| Nc1ccc([N+](=O)[O-])cc1 | inactive |
| CCCCC(CC)COC(=O)c1ccccc1C(=O)OCC(CC)CCCC (stereo not given) | inactive |
| c1cc2ccc3cccc4ccc(c1)c2c34 | inactive |
| CCOP(=O)(NC(C)C)Oc1ccc(SC)c(C)c1 (stereo not given) | inactive |
| O=S(=O)(c1ccc(Cl)cc1)c1ccc(Cl)cc1 | inactive |
